Compounds with a hit are over-represented: about 27% of the library has one in this group of screens.
CYP2C9 act – increases human cytochrome P450 2C9 activity. activation factor at 5 µM. AID 1024. recombinant CYP2C9, luciferin-H conversion, luminescence; hits give high values; factor 1 = untreated enzyme, 0 = blocked. actives 1.4% (n = 96,000);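 active = activation factor of 2 or more for CYP2C9 at a 5 µM dose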;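 also: 0 = sulfaphenazole-blocked wells and 1 = vehicle-only wells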
Target sequence (P11712 whole entry, looked up): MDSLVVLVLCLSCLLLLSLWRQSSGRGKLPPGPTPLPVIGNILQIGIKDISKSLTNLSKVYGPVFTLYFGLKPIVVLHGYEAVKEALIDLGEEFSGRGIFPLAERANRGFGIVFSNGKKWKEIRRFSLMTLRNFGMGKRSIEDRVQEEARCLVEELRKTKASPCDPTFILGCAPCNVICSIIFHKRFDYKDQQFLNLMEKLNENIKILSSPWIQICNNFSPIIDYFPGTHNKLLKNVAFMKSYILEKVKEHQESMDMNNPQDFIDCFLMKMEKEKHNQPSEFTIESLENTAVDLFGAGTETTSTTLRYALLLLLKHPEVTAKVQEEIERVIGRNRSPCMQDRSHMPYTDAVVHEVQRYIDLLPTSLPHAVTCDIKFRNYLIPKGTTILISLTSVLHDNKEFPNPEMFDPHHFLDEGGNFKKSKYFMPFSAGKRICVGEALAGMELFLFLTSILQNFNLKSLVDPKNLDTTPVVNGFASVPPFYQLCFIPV
sEH act – increases human soluble epoxide hydrolase activity | activation, % at 2 µM | actives 0.04% (n = 91,000) | purified human sEH enzymatic activity, activator screen | P34913; in the data active = activation above about 37%
CYP2C19 activ – increases human CYP2C19 enzyme activity. activation factor at 5 µM. recombinant CYP2C19, luciferin-H EGE luminescence; hits give high values; 0 = fully inhibited enzyme, 1 = untreated enzyme. 96,000 tested, under 10 active. P33261;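 active = activation factor of at least 2 at 5 µM in the primary screen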;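 also: 0 = wells with 2.5 mM tranylcypromine and 1 = vehicle-only wells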
sEH inh – blocks human soluble epoxide hydrolase activity; P34913; recombinant human sEH enzymatic activity assay; inhibition, % at 2 µM; actives 0.34% (n = 91,000); AID 707; in the data active = inhibition above about 80%
CYP2C9 inh – inhibitors of human CYP2C9; CYP2C9 Supersomes, luciferin-H conversion, luminescence; actives 20% (n = 96,000); inhibition, % at 5 µM; P11712;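 active = blocking of liver enzyme CYP2C9 beyond about 50% at 5 µM, limit read from the data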
CYP2C19 inhib – blocks human cytochrome P450 2C19 | P33261 | CYP2C19 Supersomes, luciferin-H EGE luminescence, 30 min | inhibition, % at 5 µM | actives 21% (n = 96,000) | AID 778;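 active = CYP2C19 inhibition above a set limit at 5 µM in the primary screen, cut at about 50% in these data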;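 also: plate controls were negative control wells for no effect and 2.5 mM tranylcypromine positive control for full effect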
The depositor's hits bear a star.

Cc1cc2c(=O)[nH]cnc2s1 was read as CYP2C9 act 1.2, sEH act -8, CYP2C19 activ 1, sEH inh 10, CYP2C9 inh -23 and CYP2C19 inhib 3.
For O=c1cc(-c2ccccc2)nc2nc(CCc3ccccc3)[nH]n12 the results were CYP2C9 act 0.3, sEH act -9, CYP2C19 activ 1.1, sEH inh 10, CYP2C9 inh 72* and CYP2C19 inhib -12.
Screening CCO/C(C)=N/n1c2nc3ccccc3nc2c2c(=O)n(CC(C)C)c(C)nc21 returned CYP2C9 act 1, CYP2C19 activ 1, CYP2C9 inh 2 and CYP2C19 inhib 4.
Screening Oc1ccc(-c2nc3cnccn3c2Nc2ccc3c(c2)OCCO3)cc1 returned CYP2C9 act 0, sEH act 5, CYP2C19 activ 0, sEH inh -3, CYP2C9 inh 96* and CYP2C19 inhib 98*.
`Cc1ccc(C(=O)Nc2nc(=O)n(C(=O)c3ccccc3Cl)s2)cc1` gave CYP2C9 act 0.1, sEH act 5, CYP2C19 activ 0.3, sEH inh -5, CYP2C9 inh 94* and CYP2C19 inhib 66*.
`CC(C)(Oc1ccc(Cl)cc1)C(=O)NCCCn1ccnc1` gave CYP2C9 act 0.1, sEH act -16, CYP2C19 activ 0, sEH inh 17, CYP2C9 inh 87* and CYP2C19 inhib 100*.
Screening CC1CC(=O)C2=C(C1)Nc1ccccc1N(C(=O)COc1ccccc1)C2c1ccco1 (stereo not drawn) returned CYP2C9 act 0.5, sEH act 11, CYP2C19 activ 0.4, sEH inh -9, CYP2C9 inh 48 and CYP2C19 inhib 56*.
Screening CC(=O)Nc1ccc(C(=O)n2nc(C)cc2C)cc1 returned CYP2C9 act 1.1, CYP2C19 activ 1, CYP2C9 inh -8 and CYP2C19 inhib 4.
For CCOC(=O)C1CCCN(C(=O)CC(C)c2ccccc2)C1 (stereo not drawn) the results were CYP2C9 act 0.2, sEH act -6, CYP2C19 activ 0.2, sEH inh 8, CYP2C9 inh 84* and CYP2C19 inhib 79*.
O=C(Nc1ccccc1Cl)N1CCN(c2ncccn2)CC1 was read as CYP2C9 act 0.9, sEH act 7, CYP2C19 activ 0.1, sEH inh -8, CYP2C9 inh 7 and CYP2C19 inhib 85*.
`CCOC(=O)c1cc2sc(C)cc2n1CC(=O)NCc1ccc(F)cc1` gave CYP2C9 act 0.9, sEH act -10, CYP2C19 activ 0.3, sEH inh 9, CYP2C9 inh 14 and CYP2C19 inhib 72*.
`COC(=O)CN1C(=O)S/C(=C/c2cc(C)n(C)c2C)C1=O` gave CYP2C9 act 0.5, sEH act -2, CYP2C19 activ 0.8, sEH inh 2, CYP2C9 inh 51* and CYP2C19 inhib 23.
`Clc1ccc(CSc2ncccn2)cc1` gave CYP2C9 act 1.1, sEH act 1, CYP2C19 activ 0.9, sEH inh -1, CYP2C9 inh -7 and CYP2C19 inhib 12.
`COc1ccc(/C=N/NC(=O)CCn2c3ccccc3c3ccccc32)cc1O` gave CYP2C9 act 0, sEH act -1, CYP2C19 activ 0.1, sEH inh 1, CYP2C9 inh 97* and CYP2C19 inhib 94*.
For N#C/C(=C\c1ccc(-c2ccccc2)o1)C(=O)Nn1cnnc1 the results were CYP2C9 act 0, sEH act -8, CYP2C19 activ 0.1, sEH inh 7, CYP2C9 inh 99* and CYP2C19 inhib 92*.
For O=[N+]([O-])c1ccc(Sc2nccn2Cc2ccccc2)cc1 the results were CYP2C9 act 0.3, sEH act -10, CYP2C19 activ 0, sEH inh 12, CYP2C9 inh 70* and CYP2C19 inhib 96*.
Screening COc1cc(C2CC(C(F)(F)F)n3ncc(C(=O)O)c3N2)cc(OC)c1OC (stereo not drawn) returned CYP2C9 act 1, CYP2C19 activ 0.9, CYP2C9 inh -1 and CYP2C19 inhib 9.
For CCNc1nc(SC(C)C(=O)Nc2ccccc2)nc(N2CCOCC2)n1 (stereo not drawn) the results were CYP2C9 act 0.4, sEH act -11, CYP2C19 activ 0.9, sEH inh 11, CYP2C9 inh 56* and CYP2C19 inhib 10.
Screening Cc1cccc(NC(=O)CSc2nnc(-c3ccco3)o2)c1C returned CYP2C9 act 0.8, sEH act -5, CYP2C19 activ 0.8, sEH inh 5, CYP2C9 inh 18 and CYP2C19 inhib 24.
Screening O=C(NC1(C(F)(F)F)N=C(c2ccccc2)NC1=O)c1ccc(Cl)cc1Cl (stereo not drawn) returned CYP2C9 act 0.8, sEH act -1, CYP2C19 activ 0.8, sEH inh 3, CYP2C9 inh 16 and CYP2C19 inhib 23.
Screening COc1ccc(S(=O)(=O)Nc2ccccc2C(=O)NC(C)(C)C)cc1OC returned CYP2C9 act 0.8, sEH act 4, CYP2C19 activ 0.3, sEH inh -2, CYP2C9 inh 20 and CYP2C19 inhib 73*.
Screening CCN(CC)CCN(Cc1cc2cc3c(cc2[nH]c1=O)OCCO3)C(=O)NC1CCCCC1 returned CYP2C9 act 1.1, sEH act -80, CYP2C19 activ 1, sEH inh 80, CYP2C9 inh -7 and CYP2C19 inhib -1.
`S=C(NCCSCc1ccc(Cl)c(Cl)c1)Nc1ccccc1` gave sEH act -12 and sEH inh 11.
Fc1cccc(CSc2nc3ncccc3[nH]2)c1 was read as CYP2C9 act 0.7, sEH act -5, CYP2C19 activ 0.5, sEH inh 2, CYP2C9 inh 29 and CYP2C19 inhib 46.
For NC(=O)CSc1nc2scc(-c3ccco3)c2c(=O)n1-c1ccccc1 the results were CYP2C9 act 0.6, CYP2C19 activ 0.9, CYP2C9 inh 38 and CYP2C19 inhib 14.
For Nc1nncn1C(=O)c1cc(Br)ccc1Cl the results were CYP2C9 act 1.2, sEH act 11, CYP2C19 activ 1, sEH inh -8, CYP2C9 inh -24 and CYP2C19 inhib -3.
For COc1ccc(NC(=O)CN(Cc2ccccc2)S(C)(=O)=O)cc1 the results were CYP2C9 act 0.5, sEH act -5, CYP2C19 activ 0.2, sEH inh 3, CYP2C9 inh 45 and CYP2C19 inhib 79*.
Clc1ccc(OCc2nc(-c3ccncc3)no2)c(Br)c1 was read as CYP2C9 act 0.1, CYP2C19 activ 0.1, CYP2C9 inh 95* and CYP2C19 inhib 94*.
